The text below walks through data of PubChem BioAssay (NCATS).

Where “and” joins values, the source holds several entries; their conditions need not be identical. Equal values may be shown once. Inconclusive results are not listed. A structure can be active in one record and inactive in another. Calls of active or inactive are those of the source. Calls come from the whole dose curve; as a rule, active = well fitted curve in the direction sought with a large enough effect; inconclusive = small, poorly fitted or top-dose-only effect, or another doubt; inactive = no such curve, though single readings can be large; an effect the other way counts as inactive or inconclusive.

One test relates to MCC-26. The test can be described thus: qHTS assay to identify novel small-molecules to repurpose for Merkel cell carcinoma treatment (AID 1296009). Note: nearly all actives have a fitted effect of over 60% in size. The note with it: MCC and control cell lines, CellTiter-Glo viability, 72 h; series mostly up to 46 µM. In outline: (§1)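 qHTS format: cells treated with library compounds in DMSO across 8 (NPC) or 11 (MIPE) concentrations. Readout after 72 hr at 37 degree celsius was CellTiter-Glo luminescence.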
(In general: Quantitative high-throughput screening tests each substance at several concentrations.)

In the next test the test system is MKL-1. The description is as above. To be noted: MCC and control cell lines, CellTiter-Glo viability, 72 h; series mostly up to 46 µM. In outline:
as §1
In general terms: ATP-based viability assays read luminescence as a measure of living cells.

Another test concerns MKL-2. The test is described as above. To be noted: MCC and control cell lines, CellTiter-Glo viability, 72 h; series mostly up to 46 µM. In outline: as §1
A further test concerns NIH3T3. The description is as above. The note with it: MCC and control cell lines, CellTiter-Glo viability, 72 h; at 44.8 µM (top of the series) unless noted. In outline: as §1
A further test concerns UISO. The test is described as above. To be noted: MCC and control cell lines, CellTiter-Glo viability, 72 h; series mostly up to 46 µM. Put shortly: as §1
For the next test, the system named is WaGa. The description is as above. To be noted: MCC and control cell lines, CellTiter-Glo viability, 72 h; series mostly up to 46 µM. Put shortly: as §1
The next test concerns C33A. The test can be described thus: Primary qHTS to identify gynecologic anti-cancer compounds using libraries of approved drugs and bioactive compounds (AID 1345084). Note: nearly all actives have a fitted effect of over 55% in size. To be noted: Gynecologic cancer cell panel viability, ATPlite luminescence, 48 h; series mostly up to 57.5 µM. Put shortly: (§2)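 Five-point cytotoxicity, 48 h drug exposure at 37 C, 5% CO2, on cells seeded 16 h beforehand. ATP content read by ATPlite luminescence.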

A further test has as its system CAOV3. The description is as above. The note with it: Gynecologic cancer cell panel viability, ATPlite luminescence, 48 h; series mostly up to 57.5 µM. In outline: as §2
In a further test the test system is CASKI. Described as above. The note with it: Gynecologic cancer cell panel viability, ATPlite luminescence, 48 h; series mostly up to 57.5 µM. Put shortly: as §2
For another test, the system named is Es-2. Described as above. The note with it: Gynecologic cancer cell panel viability, ATPlite luminescence, 48 h; series mostly up to 57.5 µM. In outline:
as §2

The next test has as its system Hek293T. The test is described as above. The note with it: Gynecologic cancer cell panel viability, ATPlite luminescence, 48 h, control line for the selectivity index; series mostly up to 57.5 µM. In outline:
as §2

Another test deals with JEG-3. Described as above. To be noted: Gynecologic cancer cell panel viability, ATPlite luminescence, 48 h; series mostly up to 57.5 µM. Put shortly:
as §2

The test system of the next test is OV90. Described as above. The note with it: Gynecologic cancer cell panel viability, ATPlite luminescence, 48 h; series mostly up to 57.5 µM. Put shortly:
as §2

For the next test, the system named is PA-1. Described as above. To be noted: Gynecologic cancer cell panel viability, ATPlite luminescence, 48 h; series mostly up to 57.5 µM. Put shortly:
as §2

The test system of a further test is SKOV3. Described as above. The note with it: Gynecologic cancer cell panel viability, ATPlite luminescence, 48 h; series mostly up to 57.5 µM. Put shortly:
as §2

A further test has as its system Tov-21-G. The description is as above. To be noted: Gynecologic cancer cell panel viability, ATPlite luminescence, 48 h; series mostly up to 57.5 µM. Put shortly: as §2
The subject of the next test is Tov112D. Described as above. The note with it: Gynecologic cancer cell panel viability, ATPlite luminescence, 48 h; series mostly up to 57.5 µM. In outline:
as §2

Test [1] in a line: Drug repurposing screens with cells derived from glioblastoma tumor samples (AID 1345199). Note: nearly all actives have a fitted effect of over 40% in size. To be noted: GBM patient neurospheres viability, ATP luminescence, 48 h. Put shortly: (§3)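 Four patient lines of CD133+ GBM neurospheres were screened at several concentrations; hits were retested in those lines plus three slower-growing GBM lines, using 48-hour treatment and ATP-based viability.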

A further test concerns astro. Described as above. The note with it: viability, ATP luminescence, 48 h; series mostly up to 45.9 µM. In outline:
as §3

Another test deals with HeLa. The test can be described thus: Primary qHTS to identify gynecologic anti-cancer compounds using libraries of approved drugs and bioactive compounds (AID 1345084). Note: nearly all actives have a fitted effect of over 55% in size. To be noted: Gynecologic cancer cell panel viability, ATPlite luminescence, 48 h; series mostly up to 57.5 µM. In outline:
as §2

[2] abbreviates: at 45.9 µM (top of the series), tumour line B.
Where [3] appears, read: at 46.1 µM (top of the series), tumour line C.
Where [4] appears, read: at 45.9 µM (top of the series), tumour line D.
% is set by controls: 0 for no effect and ±100 for the full control effect; potency is the fitted concentration of half-maximal effect.

In the case of `CC(=O)[C@H]1CC[C@H]2[C@@H]3CC=C4C[C@@H](O)CC[C@]4(C)[C@H]3CC[C@]12C`, the Potency entry in the test on MCC-26, with MKL-1, in the test on MKL-2, with UISO, in the test on WaGa and with C33A was “inactive” each time. The Potency entry with CAOV3, in the test with CASKI, in the test on Es-2, with Hek293T, in the test with JEG-3 and in the test on OV90 was “inactive” in each case. Further, the Potency entry in the test on PA-1, with SKOV3, in the test on Tov-21-G, in the test with Tov112D and with astro was “inactive” throughout. For the same compound, in the test on NIH3T3, the result was inactive. In addition, the figures for the activity, negative = cell killing in test [1] (setting [2]) and in [1] (setting [3]) were -3.14% (inactive) and 6.87% (inactive), respectively.

As for `CC(C(=O)O)c1ccc2c(c1)CC(=O)c1ccccc1S2` (centres undefined), the Potency entry in the test with MCC-26, in the test on MKL-1, with MKL-2, in the test on UISO, in the test with WaGa and in the test on C33A was “inactive” throughout. The Potency result in the test on CAOV3, in the test with CASKI, in the test with Es-2, with Hek293T, with JEG-3 and in the test with OV90 was “inactive” in each case. The Potency entry in the test on PA-1, with SKOV3, in the test on Tov-21-G, with Tov112D and with astro was “inactive” throughout. The outcome with NIH3T3 was inactive. The activity, negative = cell killing is -3.56% (inactive) in [1] (setting [2]); -21.1% (inactive) in [1] (setting [4]); -9.77% (inactive) in [1] (at 46 µM (top of the series), tumour line A); 5.54% (inactive) in test [1] (setting [3]).

Consider `CC(C)OC(=O)C(C(=O)OC(C)C)=C1SC=CS1`, for which the Potency entry with MCC-26, in the test with MKL-1, with MKL-2, with UISO, with WaGa and with C33A was “inactive” in each case. The Potency entry in the test on CAOV3, in the test with CASKI, with Es-2, in the test with HeLa, with Hek293T and in the test on OV90 was “inactive” each time. The Potency entry in the test on PA-1, with Tov-21-G, in the test on Tov112D and with astro was “inactive” throughout. The compound was classed as inactive with NIH3T3. For the same compound, the Potency was 25.1 µM (active) in the test with SKOV3 and 11.2 µM (active) in [1] (tumour line A). Also, the activity, negative = cell killing in [1] (setting [3]) was -18.3% (inactive).

With `COc1cc2c(Nc3ccc(Br)cc3F)ncnc2cc1OCC1CCN(C)CC1`, the Potency result with MCC-26, in the test with MKL-1, in the test with MKL-2, in the test on WaGa, in the test on CAOV3 and in the test on CASKI was “inactive” in each case. Further, the Potency entry in the test on Es-2, in the test with Hek293T, with OV90, in the test with PA-1 and with Tov-21-G was “inactive” in each case. Moreover, the result in the test with NIH3T3 was inactive. The Potency with UISO is 20.9 µM (active) and inactive; with C33A, “inactive and 22.4 µM (active)”; with JEG-3, “inactive and 28.2 µM (active)”; in the test with SKOV3, “inactive and 12.6 µM (active)”; in the test on Tov112D it was “inactive and 31.6 µM (active)”; in the test on astro, 14.1 µM (active).

On to `O=NN(CCCl)C(=O)NC1CCCCC1`, for which the Potency result with MCC-26, in the test on MKL-1, in the test with MKL-2, in the test on UISO, with WaGa and with C33A was “inactive” throughout. Besides, the Potency entry in the test on CAOV3, with CASKI, in the test with Es-2, with HeLa, with Hek293T and in the test on JEG-3 was “inactive” in each case. Besides, the Potency entry in the test on OV90, in the test on PA-1, in the test with SKOV3, in the test with Tov-21-G, with Tov112D and in the test on astro was “inactive” each time. Moreover, in the test with NIH3T3, the compound was called inactive. Further, the activity, negative = cell killing in [1] (setting [2]) was -2.15% (inactive); in [1] (setting [4]), -13.5% (inactive); in test [1] (setting [3]) it was -16.6% (inactive).

On to `O=P(O)(O)C(O)(Cc1cccnc1)P(=O)(O)O`, for which the Potency entry with MCC-26, in the test on MKL-1, in the test on MKL-2, in the test with UISO, with WaGa and with C33A was “inactive” each time. In addition, the Potency entry with CAOV3, in the test on CASKI, in the test on Es-2, with HeLa, in the test with Hek293T and with JEG-3 was “inactive” each time. Moreover, the Potency entry with OV90, in the test with PA-1, in the test with SKOV3, in the test on Tov-21-G, in the test with Tov112D and in the test on astro was “inactive” in each case. In addition, the call with NIH3T3 was inactive. The activity, negative = cell killing in test [1] (setting [2]) was -9.54% (inactive); in test [1] (setting [4]), -7.26% (inactive); in test [1] (setting [3]), 2.44% (inactive).
